Results from PubChem BioAssay AID1117319 (Southern Research Institute, 2015).
Screen size: about 260,000 compounds; about 1,500 (0.58%) were called active. Not shown: some 5% with an inconclusive outcome.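 How the source made its calls: active means inhibition above a set limit at one or more doses, reproduced on every date tested; inconclusive means results disagree between test dates, or hit never tested in dose response; inactive means the rest.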 The list is a sample of the results. Measured potencies and affinities stand elsewhere.

molecular target: Virion infectivity factor (Human immunodeficiency virus type 1 group M subtype B (isolate BH10)) + Virion infectivity factor (Human immunodeficiency virus type 1 group M subtype B (isolate BRU/LAI)) + Virion infectivity factor (Human immunodeficiency virus type 1 group M subtype B (isolate PCV12)) + Virion infectivity factor (Human immunodeficiency virus type 1 group M subtype B (isolate HXB2)) + DNA dC->dU-editing enzyme APOBEC-3G (Homo sapiens) (UniProt P69720+P69721+P69722+P69723+Q9HC16); assay: inhibitors of Vif binding to APOBEC3G peptide, primary screen, biochemical, TR-FRET, GST-Vif 1-94, biotin-A3G peptide, dose response retest (AID 1117319); details: active compounds read high;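 further: Vif residues 1-94 fused to GST binding biotinylated APOBEC3G peptide 110-148; 0% = full assay without inhibitor and 100% = GST in place of GST-Vif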

Row | SMILES | inhibition
1 | CCOC(=O)c1nc(C)n(-c2ccc(Cl)cc2Cl)n1 | 23.2% (inactive)
2 | CCOC(=O)c1nn(-c2ccccc2C)c(=O)c(C#N)c1C | 12.1% (inactive)
3 | O=C(Oc1c(-c2ccccc2)oc2ccccc2c1=O)c1ccccc1 | -7.08% (inactive)
4 | Cc1ccc(-c2c(C(=O)Nc3ccccc3C)c(C)[nH]c(=S)c2C#N)o1 | 17.8% (inactive)
5 | N#Cc1c(-c2ccc(Cl)cc2)c2c([nH]c1=S)CCCC2 | -9.58% (inactive)
6 | N#Cc1c(-c2cccnc2)c2c([nH]c1=S)CCCC2 | 28.4% (inactive)
7 | Cc1ccccc1NC(=O)c1c(C)[nH]c(=S)c(C#N)c1-c1ccc(Cl)cc1 | -0.84% (inactive)
8 | COc1ccc(OC)c(-c2c3c([nH]c(=S)c2C#N)CCCC3)c1 | -14.3% (inactive)
9 | COc1ccc(-c2c3c([nH]c(=S)c2C#N)CCC3)cc1 | -9.25% (inactive)
10 | CC(=O)OC1CC[C@@]2(C)C(CCC3C2CC(=O)[C@@]2(C)C3CC3CC(C)=CC(=O)C32)C1 (some centres undefined) | -1.09% (inactive)
11 | CC(Oc1ccccc1F)C(=O)NNC(=O)CCS(=O)(=O)c1ccccc1Cl (centres undefined) | 3.79% (inactive)
12 | CC1CC(C)(C)NC(=S)N1CCC(=O)N1CCc2ccccc2C1 (centres undefined) | -8.29% (inactive)
13 | CC1(C)C(=O)NCCN1C(=O)CCC(=O)O | -4.36% (inactive)
14 | Cc1ccc(CNC(=O)C2CC3Cn4c(nc5cc6ccccc6cc54)C3N2C)o1 (centres undefined) | 5.41% (inactive)
15 | O=C(CSc1ccc(-c2nc3ccccc3[nH]2)cn1)Nc1ccc(S(=O)(=O)N2CCCC2)cc1 | -5.26% (inactive)
16 | O=C(CSc1nnc(NC(=O)c2cccc(Cl)c2)s1)NCC1CCCO1 (centres undefined) | 3.82% (inactive)
17 | CCOc1cc(N2CCOCC2)c(OCC)cc1NC(=O)COc1ccc2ccc(=O)oc2c1 | -0.33% (inactive)
18 | COc1ccccc1C(c1nnnn1Cc1ccco1)N1CCN(c2cccc(C)c2C)CC1 (centres undefined) | 25.8% (inactive)
19 | COC(=O)C1CCCCN1C(=O)c1cc(COc2cccc3cccnc23)on1 (centres undefined) | 4.07% (inactive)
20 | O=C(c1cc(COc2ccc3ncccc3c2)on1)N1CCC[C@H]1CO | 1.67% (inactive)
21 | COc1cccc(CNC(=O)CCCN2C(=O)C(c3ccccc3)Oc3cccnc32)c1OC (centres undefined) | -2.88% (inactive)
22 | CCOC(=O)C1=C(C)N(C2CCCCC2)C(=O)C1 | -5.38% (inactive)

Row | SMILES | inhibition
23 | COC(=O)\C(C(C)=O)=C(/C=C/C=C/N(C)C)N(C)C | 27.9% (inactive)
24 | COC(=O)/C(C(C)=O)=C(/C=C/C=C/N(C)C)N(C)C | 16.1% (inactive)
25 | COCCNC(=O)c1cc(-c2ccncc2)nc2ccc(S(=O)(=O)N3CCOCC3)cc12 | -13.5% (inactive)
26 | CC1(C)[C@@H](O)CC[C@]2(C)[C@H]3C(=O)C=C4[C@@H]5C[C@@](C)(C(=O)O)CC[C@]5(C)CC[C@@]4(C)[C@]3(C)CC[C@@H]12 | 27.5% (inactive)
27 | Cc1ccc([C@H]2C(C#N)=C(N)Oc3cc(C)oc(=O)c32)o1 | 1.59% (inactive)
28 | Cc1ccc(C2C(C#N)=C(N)Oc3cc(C)oc(=O)c32)o1 (centres undefined) | -6.32% (inactive)
29 | CCCCCC(=O)NNC1CC(=O)N(c2ccccc2)C1=O (centres undefined) | -9.34% (inactive)
30 | C[C@H](N)c1nnc(SCc2ccc(Cl)cc2Cl)o1 | 1.96% (inactive)
31 | CCN1C(C)=C(C)S/C1=C1\SC(=S)N(N)C1=O | 7% (inactive)
32 | Cn1cc(/C=N/NC(=O)c2cc3cc(Br)ccc3o2)c2ccccc21 | -7.92% (inactive)
33 | O=C(O)Cn1cc(/C=N/NC(=O)c2cc3cc(Br)ccc3o2)c2ccccc21 | 0.84% (inactive)
34 | COc1ccc(Cl)cc1C(=O)NNC(=O)CSc1nnc2ccccn12 | -2.97% (inactive)
35 | O=C(/C=N/O)Nc1cccnc1 | 28.5% (inactive)
36 | COC(=O)/C=C/C(=O)Nc1cccnc1 | 15.1% (inactive)
37 | COc1c(OC(C)=O)ccc(/C=C/c2ccc3cccc(OCc4ccccc4)c3n2)c1[N+](=O)[O-] | 5.7% (inactive)
38 | CCOc1c(OC(C)=O)ccc(/C=C/c2ccc3cccc(OC)c3n2)c1[N+](=O)[O-] | 21.2% (inactive)
39 | O=C(CSCC(=O)c1ccccc1)Nc1ccccc1Cl | -5.7% (inactive)
40 | COc1ccc(C(=O)Nc2cccc(-c3nnc(-c4ccco4)o3)c2)cc1 | -0.63% (inactive)
41 | S=C(NCCN1CCOCC1)N/N=C/c1ccccc1 | 0.06% (inactive)
42 | Oc1ccc(/C=N/NC(=S)NCCN2CCOCC2)c(O)c1 | 24.1% (inactive)
43 | CC(=O)NCCOc1ccc(C(=O)O)cc1 | -5.42% (inactive)
44 | CCCCOC(=O)n1c(=O)oc2ccc(S(=O)(=O)N3CCCCC3)cc21 | -5.83% (inactive)

Row | SMILES | inhibition
45 | O=C(O)c1cc([N+](=O)[O-])cc2ccccc12 | -6.07% (inactive)
46 | O=[N+]([O-])c1cc(-c2ccccc2)cc([N+](=O)[O-])c1O | -4.83% (inactive)
47 | Cc1cc(Cl)c2oc(C(=O)N3CCN(c4cnccn4)CC3)c(C)c2c1 | 2.03% (inactive)
48 | O=C(Cc1ccccc1)NC(Nc1cccc2ccccc12)C(Cl)(Cl)Cl (centres undefined) | -5.91% (inactive)
49 | CC(C)(C)NC(NC(=O)Cc1ccccc1)C(Cl)(Cl)Cl (centres undefined) | 2.28% (inactive)
50 | CN(CCC1CCOCC1)C(=O)C1CCC(=O)N(CCc2ccc(Cl)cc2)C1 (centres undefined) | -0.45% (inactive)
51 | CN1/C(=C\C=Nc2ccc3ccccc3c2)C(C)(C)c2ccccc21 | 15.9% (inactive)
52 | CN1/C(=C\C=Nc2ccccc2)C(C)(C)c2ccccc21 | 13.4% (inactive)
53 | Cc1nc2ccccc2nc1-c1ccc([N+](=O)[O-])cc1 | 3.82% (inactive)
54 | COc1cc2c3c(c1OC)C1(C=CC(=O)C=C1)CC3N(C(=O)c1ccccc1)CC2 (centres undefined) | 16.3% (inactive)
55 | COc1cc2c3c(c1OC)C1(C=CC(=O)C=C1)CC3N(C(C)=O)CC2 (centres undefined) | 25.2% (inactive)
56 | O=S(=O)(Nc1ccccc1)c1ccc(-c2cnc(C3CC3)o2)cc1 | 5.89% (inactive)
57 | CCOc1ccccc1N1CCN(Cc2ccco2)CC1 | 0.19% (inactive)
58 | CCOc1ccc2c(C)c(C)c(=O)oc2c1OCC | -2.36% (inactive)
59 | COC(=O)c1c(C(=O)OC)c(C)n(Cc2ccco2)c1C | 1.05% (inactive)
60 | CCOc1ccccc1OCC(=O)O | 2.95% (inactive)
61 | CCOc1ccccc1N1C(=O)c2ccc(C(=O)O)cc2C1=O | -5.01% (inactive)
62 | COc1cccc(=O)c2c(C)n(CC(=O)c3ccccc3)c(C)c12 | 19.6% (inactive)
63 | COc1cccc(-n2c(C)c3c(OC)cccc(=O)c3c2C)c1 | 31.7% (inactive)
64 | CCOc1cccc2cc(C(C)=O)oc12 | -1.92% (inactive)
